# In the library only some 4.3% were active in any assay of this set; here they are far more common.
# HIF-2a inh = blocks HIF-2a reporter activity; 786-0 RCC cells HIF-2a reporter, luciferase luminescence, overnight; inhibition, % at 18.8 µM; hit rate 0.72% among 360,000; AID 624352;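 active means inhibition of the luminescence signal of 40% or more relative to plate controls, in a single-dose primary screen at 18.75 µM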
# Peg3 promoter = Peg3 promoter activity inhibition | inhibition, % at 20 µM | hit rate 1.7% among 360,000 | HeLa PEG-Prom luciferase reporter, luminescence, overnight;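 active means inhibition of at least 50% at 20 µM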
# KKLEB cytotox = CF airway cell cytotoxicity counter-screen; KKLEB CF airway cells viability, ATPlite luminescence, overnight; stronger effect = lower value; cells stimulated with P. aeruginosa culture filtrate; activity change (cytotoxicity), % at 5 µM; hit rate 0.36% among 360,000;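 active means corrected activity change at or below -50% at 5 µM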
# CHOP inh = inhibitors of CHOP induction in ER stress response | CHO-K1 CHOP-promoter luciferase, tunicamycin-induced, 15-18 h | inhibition, % at 10 µM | hit rate 3.8% among 220,000;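 active means compounds that reduced the stress-induced luciferase reporter signal by more than about 70% of percent inhibition, limit read from the data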;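 further: 0% = tunicamycin plus vehicle and 100% = wells without tunicamycin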
# CF NFkB inh = inhibitors of cystic fibrosis induced NF-kB; KKLEB NF-kB-GFP reporter, PAF-induced, GFP fluorescence overnight; inhibition, % at 5 µM; hit rate 0.86% among 360,000;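 active means at least 50% inhibition at 5 µM, scaled per plate between neutral and stimulator controls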;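 further: PAF is a Pseudomonas aeruginosa culture filtrate used as stimulus; plate controls were PAF-stimulated DMSO wells for no effect and unstimulated DMSO wells for full effect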
# MITF TRPM1 inh = inhibitors of MITF-driven TRPM1 promoter in melanoma cells; SK-MEL-5 TRPM1 promoter luciferase, 24 h; inhibition, % at 12.5 µM; hit rate 0.83% among 330,000; AID 488899;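 active means mean inhibition across replicates of 60% or more, whatever share of single replicates reaches that level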
# Starred values were filed as active, the others as inactive; . = no result shown.
SMILES,HIF-2a inh,Peg3 promoter,KKLEB cytotox,CHOP inh,CF NFkB inh,MITF TRPM1 inh
COc1cc(/C=C2/SC(=S)N(CCC(=O)N3CCN(C)CC3)C2=O)cc(OC)c1OC,-12,53*,-3,.,9,.
COCOCCn1cc(CN2CCS(=O)(=O)N(Cc3ccc(-c4ccc(C)cc4)cc3)C(C)C2=O)nn1 (configuration not stated),-1,11,-4,.,10,.
CC(C)N(C(=O)N1CCN(c2ccnc3cc(Cl)ccc23)CC1)C(C)C,20,54*,-3,.,3,4
N#Cc1cc(C(=O)c2cc(Br)ccc2O)cn(C2CCCCC2)c1=O,3,52*,-7,57,33,2
O=C1/C(=C/c2ccccc2F)SC(=S)N1CC(=O)N1CCCCC1c1cccnc1 (configuration not stated),20,76*,-28,.,74*,12
O=C(Cc1cccs1)Nc1cccc(-c2nc3ccccc3o2)c1,-90,-38,-12,90*,-13,-5
CC(=O)c1nnn(-c2nc(N)nc(N(c3ccccc3)c3ccccc3)n2)c1C,6,23,10,-15,-8,9
COc1ccccc1/C=C/C(=O)c1cc(Br)ccc1OC(=O)c1ccco1,87*,19,-15,.,11,34
Cc1ccc(CNC(=O)Nc2ccc3c(c2)N(C)C(=O)CS3)cc1,10,2,-5,8,5,11
C=CCNC(=S)N/N=C/c1ccc(C(C)(C)C)cc1,-83,-27,9,95*,12,-9
CN(C)Cc1csc(Nc2ccc(C(=O)c3ccccc3)cc2)n1,-29,-16,-12,.,30,.
CC(C)c1ccc(NC(=O)COC(=O)c2nn(C)c(=O)c3ccccc23)cc1,-31,-15,2,.,27,.
CCOc1ccc(OCC)c(NS(=O)(=O)c2cccc3nsnc23)c1,26,6,1,83*,-6,-5
CCOC(=O)CNC(=O)C(CC(N)=O)NC(=O)OC(C)(C)C (configuration not stated),6,14,8,18,-18,.
CN(C)C(=O)c1cc(C(=O)c2ccc(C(F)(F)F)cc2)c[nH]1,-173,-170,6,.,-2,-41
CCCCn1c(=O)[nH]c2ccccc21,-5,-7,-4,15,4,-3
CC/C(=N\Nc1ccc([N+](=O)[O-])cc1)c1ccccc1,-43,-43,3,75*,-8,-2
O=C(c1cc(-c2ccco2)on1)N1CCN(C(c2ccccc2)c2ccccc2)CC1,7,15,-26,30,27,75*
Cc1ccc(S(=O)(=O)N2CCOCC2)cc1C(=O)OCC(=O)c1c(N)n(C)c(=O)n(C)c1=O,10,24,2,.,23,-5
Cc1ccc2c(c1)/C(=N/OS(=O)(=O)c1ccccc1)CCS2,-3,8,-14,.,4,2
CCn1c(CNC(=O)c2cccnc2)cc2ccccc21,18,74*,5,.,-1,5
CC(=O)Nc1cc2nn(-c3ccccc3)nc2cc1Cl,-179,-210,-2,-9,-17,-26
O=C1CC(c2ccccc2)=Nc2ccccc2N1Cc1ccccc1,4,-12,-10,9,-5,1
COc1ccc(S(=O)(=O)Nc2ccc(O)c3ccccc23)cc1,38,31,-48,-7,90*,69*
Cc1cc(O)c(C(=O)/C=C/c2ccc(Cl)cc2)c(=O)o1,-97,-119,8,.,-20,-10
CCCCCn1c(=O)[nH]c2cc(C(=O)N3CCN(Cc4ccc5c(c4)OCO5)CC3)ccc2c1=O,15,18,-4,82*,9,50
CC(=O)c1c(OC(=O)c2ccccc2)c2ccccc2n1C,-6,-4,4,70*,-11,14
COc1ccc(S(=O)(=O)Nc2ccc(-c3ccc4nncn4n3)cc2)c(OC)c1,14,4,18,.,9,8
CCCc1nc(SCC(=O)c2ccccc2)c2c(=O)n(C)c(=O)n(C)c2n1,-2,19,12,74*,7,.

# Source: PubChem (several laboratories)
